PubChem BioAssay (EPA / NIEHS)
Values joined by “and” are separate entries in the source; they are usually repeats but may differ in a detail not shown here. Identical values can stand only once. Records with an inconclusive call do not appear. Some compounds were tested as several samples or in several runs, with calls that do not always agree. Active and inactive are the calls of the source. Rule for the calls, unless noted: active = hit-call score of the fitted dose curve at least 0.9, where 1 is the maximum; inactive = score below 0.9.

Legend:
[1] = tested on: DIO1 (gene 1733); experiment: CCTE_GLTED_hDIO1: CCTE's human Deiodinase 1 (DIO1) Inhibition Assay, Great Lakes Toxicology and Ecology Division (GLTED) Lab (AID 2283987; active = hit-call score of the fitted dose curve at least 0.9, where 1 is the maximum;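 note: isolated human DIO1 enzyme in a cell-free setup rather than cells; enzyme activity read as free iodide liberated from substrate via Sandell-Kolthoff colorimetry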)
Method in brief: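 Chemicals are tested on human DIO1 without cells for 3 h. Uninhibited enzyme frees iodide, which speeds cerium(IV) reduction by arsenic and is read by spectrophotometry.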

[2] = CCTE_Simmons_MITO_max_resp_rate: CCTE's HepG2 Seahorse XF Respirometric Screening Assay at Maximal Respiratory State [uncoupled], Simmons Lab (AID 2284002); conditions: actives raise or lower the signal
Method in brief: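 Uncoupled (FCCP) respiration of HepG2 cells served as the endpoint, with measurements at 6-minute intervals across a 72-minute run and compounds dosed at 7 concentrations up to 100 uM final.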

[3] = CCTE_Simmons_MITO_viability: CellTiter-Glo Viability Assessment for CCTE's HepG2 Seahorse XF Respirometric Screening Assay [post-hoc], Simmons Lab (AID 2284007; active = hit-call score of the fitted dose curve at least 0.9, where 1 is the maximum;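 for AC50: cells exposed to chemical for 90 min before the ATP read; actives lower ATP signal relative to DMSO baseline meaning reduced viability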)
Method in brief: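 HepG2 cells; test chemical 7 conc. (125 nM–100 uM final) × 90 min; then luminescent ATP detection. DMSO vehicle. Positive control dichlone, 8 conc. from 10 nM to 100 uM final. Loss-of-signal endpoint.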

[4] = CCTE_Shafer_MEA_acute_spike_number: CCTE's Neural Acute Assay for Total Number of Spikes, Shafer Lab (AID 2284008);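 for AC50: curve fitted for decrease in spike count so AC50 reflects inhibitors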
Method in brief: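 Using an adaptive detector set to 8x rms noise, spikes were counted in 40-min windows before and after compound addition (0.03-40 uM) to rat cortical networks at 37 C; the well-level change from baseline was analysed relative to DMSO.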

[5] = CCTE_Shafer_MEA_acute_firing_rate_mean: CCTE's Neural Acute Assay for Mean Firing Rate, Shafer Lab (AID 2284009);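 note: analyzed for loss of signal so actives lower firing rate relative to DMSO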
Method in brief: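 Read-out: well-mean spike rate (spikes/recording length/electrodes), % change from 40 min pre-dose baseline to 40 min with compound. Rat cortical cultures, DIV 13 or 15, 37 C; 0.03-40 uM; DMSO as negative control.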

[6] = CCTE_Harrill_HTTr_Viability_MCF7: CCTE's 6-hour Cell Viability Assessment for the High-Throughput Transcriptomics (HTTr) Platform, in MCF-7 cells cultured in DMEM + 10% fetal bovine serum, Harrill Lab (AID 2284010)
Method in brief: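 Viability measured through PI dye exclusion by high-content imaging at 6 h post-dosing.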

[7] = CCTE_Harrill_HTTr_Apoptosis_MCF7: CCTE's 6-hour Apoptosis Assessment for the High-Throughput Transcriptomics (HTTr) Platform, in MCF-7 cells cultured in DMEM + 10% fetal bovine serum, Harrill Lab (AID 2284011)
Method in brief: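 Apoptosis in MCF-7 cells grown in DMEM with 10% fetal bovine serum was scored after a six hour exposure by high content imaging of caspase-3/7 activation (CellEvent Caspase 3/7 Green), with DMSO serving as negative control and baseline.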

[8] = CCTE_Harrill_HTTr_CellCount_MCF7: CCTE's Cell Proliferation Assessment for the High-Throughput Transcriptomics (HTTr) Platform, Harrill Lab (AID 2284012; active = hit-call score of the fitted dose curve at least 0.9, where 1 is the maximum;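 note: count of Hoechst-stained nuclei per well by high-content imaging in MCF-7 cells; cells exposed to compound for six hours; intended direction is loss of nuclei count meaning fewer cells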)
Method in brief: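 Nuclei counting (Hoechst, high content imaging) in MCF-7 after a 6 h treatment at eight concentrations. Activity fitted bidirectionally, DMSO as negative control.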

[9] = CCTE_Shafer_MEA_acute_burst_number: CCTE's Neural Acute Assay for Single-Electrode Bursts, Shafer Lab (AID 2284013)
Method in brief: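 Rat cortical cultures, DIV 13/15; 40 min baseline, then 40 min with compound 0.03-40 uM, 37 C. Spikes: 300-5000 Hz band-pass, threshold 8x rms noise. Readout = % change in single-electrode bursts vs baseline, loss-of-signal fit.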

[10] = CCTE_Shafer_MEA_acute_burst_duration_mean: CCTE's Neural Acute Assay for Mean Burst Duration, Shafer Lab (AID 2284014);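 note: hits are decreases in mean burst duration relative to DMSO controls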
Method in brief: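 Primary rat cortical neurons on 16-electrode MEA wells, treated on DIV 13 or 15 with compound (0.03-40 uM; ≥3 wells each). 40-min baseline and 40-min exposure recordings at 37 C; percent change in mean burst duration per well versus DMSO.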

[11] = CCTE_Shafer_MEA_acute_interburst_interval_mean: CCTE's Neural Acute Assay for Mean Interburst Interval, Shafer Lab (AID 2284016);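 note: percent change of mean interburst interval versus each well's own pre-dose baseline; curves fitted for decrease in interburst interval relative to DMSO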
Method in brief: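 Primary rat cortical neurons on 16-electrode MEA wells were recorded 40 min at baseline on DIV 13 or 15, then 40 min after compound (0.03-40 uM), at 37 C. Value is percent change in mean interburst interval per well, DMSO as negative control.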

[12] = CCTE_Shafer_MEA_acute_burst_percentage_mean: CCTE's Neural Acute Assay for Percentage of Spikes in a Burst, Shafer Lab (AID 2284017);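 for AC50: curve fitted for loss of signal so potency reflects decreased burst percentage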
Method in brief: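 Primary rat cortical neurons on 16-electrode MEA wells; 40 min baseline recorded at DIV 13 or 15, then 40 min after compound (0.03-40 uM) at 37 C. Well-mean fraction of spikes in single-electrode bursts; percent change from baseline, DMSO as negative control.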

[13] = CCTE_Shafer_MEA_acute_burst_percentage_std: CCTE's Neural Acute Assay for Standard Deviation of Burst Percentage, Shafer Lab (AID 2284018);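 note: fitted in the negative direction so actives lower burst percentage SD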
Method in brief: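 Primary rat cortical neurons on 16-electrode MEA wells were recorded 40 min at baseline (DIV 13 or 15), then 40 min after compound (0.03-40 uM), at 37 C. Well value is SD across electrodes of spikes-in-bursts/total spikes; endpoint is percent change, DMSO-referenced.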

[14] = CCTE_Shafer_MEA_acute_per_network_burst_spike_number_mean: CCTE's Neural Acute Assay for Average Number of Spikes in a Network Burst, Shafer Lab (AID 2284019);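 for AC50: curve fitted for loss of signal so actives reduce spikes per network burst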
Method in brief: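 Primary rat cortical neurons on 16-electrode MEA wells, DIV 13 or 15, 37 C; 40-min baseline then 40-min recording with compound (0.03-40 uM). Spikes per network burst (total spikes/number of bursts) expressed as percent change from baseline, DMSO reference.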

[15] = CCTE_Shafer_MEA_acute_per_network_burst_spike_number_std: CCTE's Neural Acute Assay for Standard Deviation of Number of Spikes in a Network Burst, Shafer Lab (AID 2284020);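 note: fitted for decrease in spike-number SD versus DMSO so actives lower it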
Method in brief: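 Primary rat cortical neurons on 48-well MEAs (16 electrodes/well) recorded at DIV 13 or 15: 40-min baseline, then 40 min with compound (0.03-40 uM), 37 C. Value is percent change in SD of spikes per network burst, relative to DMSO.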

[16] = CCTE_Shafer_MEA_acute_per_network_burst_electrodes_number_mean: CCTE's Neural Acute Assay for Mean Number of Electrodes in a Network Burst, Shafer Lab (AID 2284021);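 note: curves fitted for decreases only so hits reduce electrodes per burst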
Method in brief: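 Percent change from baseline in average electrode count per network burst, rat cortical cultures on 48-well MEAs; 40-min recordings each side of exposure, DIV 13 or 15; threshold 8x rms noise; DMSO as negative control.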

[17] = molecular target: Nucleoli Translocation, AR (gene 367) (UniProt P10275); experiment: UPITT_HCI_U2OS_AR_TIF2_Nucleoli_Antagonist: University of Pittsburgh U2OS Androgen Receptor-Transcriptional Intermediary Factor 2 (AR-TIF2) Antagonism High Content Imaging Assay for Nucleoli Translocation (AID 2283997; active = hit-call score of the fitted dose curve at least 0.9, where 1 is the maximum)
Method in brief: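 U2OS cells expressing RFP-tagged human AR and GFP-tagged TIF2 were imaged by high-content fluorescence microscopy for red AR signal in the nucleolar region. Compounds were screened at 20 uM final (0.2% DMSO), with activity fitted relative to DHT as baseline.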

[18] = molecular target: Nucleoli Translocation, AR (gene 367) (UniProt P10275); experiment: UPITT_HCI_U2OS_AR_TIF2_Nucleoli_Agonist: University of Pittsburgh U2OS Androgen Receptor-Transcriptional Intermediary Factor 2 (AR-TIF2) Agonism High Content Imaging Assay for Nucleoli Translocation (AID 2283998; active = hit-call score of the fitted dose curve at least 0.9, where 1 is the maximum)
Method in brief: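 High-content images quantify nucleolar accumulation of RFP-fused AR in cells also expressing GFP-TIF2; the endpoint is fitted as signal gain versus DMSO controls across final concentrations of 0.195 to 50 uM.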

[19] = molecular target: Ratio of Nucleoli Translocation and Cytoplasm, AR (gene 367) (UniProt P10275); experiment: UPITT_HCI_U2OS_AR_TIF2_Nucleoli_Cytoplasm_Ratio_Antagonist: University of Pittsburgh U2OS Androgen Receptor-Transcriptional Intermediary Factor 2 (AR-TIF2) Antagonism High Content Imaging Assay for Ratio of Nucleoli Translocation and Cytoplasm (AID 2283999; active = hit-call score of the fitted dose curve at least 0.9, where 1 is the maximum;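 note: antagonists lower the DHT-driven ratio of nucleolar to cytoplasmic red signal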)
Method in brief: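 High-content imaging quantifies the red nucleolar:cytoplasmic fluorescence ratio in U2OS cells with AR-RFP and TIF2-GFP. Final concentrations are 20 uM (screen) or 0.195–50 uM (dose response), analysed against DHT as baseline.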

[20] = molecular target: Ratio of Nucleoli Translocation and Cytoplasm, AR (gene 367) (UniProt P10275); experiment: UPITT_HCI_U2OS_AR_TIF2_Nucleoli_Cytoplasm_Ratio_Agonist: University of Pittsburgh U2OS Androgen Receptor-Transcriptional Intermediary Factor 2 (AR-TIF2) Agonism High Content Imaging Assay for Ratio of Nucleoli Translocation and Cytoplasm (AID 2284000; active = hit-call score of the fitted dose curve at least 0.9, where 1 is the maximum;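 note: hits raise the red nucleolar to cytoplasm ratio above vehicle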)
Method in brief: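 U2OS cells expressing RFP-tagged human AR and GFP-tagged TIF2 were imaged by high-content fluorescence microscopy. The endpoint is the ratio of nucleolar to cytoplasmic red fluorescence, fitted for gain of signal relative to DMSO. Concentration-response spanned 0.195 to 50 uM final (0.5% DMSO).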

Measured: AC50

Ratio of Nucleoli Translocation and Cytoplasm, AR (gene 367), sequence (P10275 whole entry, looked up): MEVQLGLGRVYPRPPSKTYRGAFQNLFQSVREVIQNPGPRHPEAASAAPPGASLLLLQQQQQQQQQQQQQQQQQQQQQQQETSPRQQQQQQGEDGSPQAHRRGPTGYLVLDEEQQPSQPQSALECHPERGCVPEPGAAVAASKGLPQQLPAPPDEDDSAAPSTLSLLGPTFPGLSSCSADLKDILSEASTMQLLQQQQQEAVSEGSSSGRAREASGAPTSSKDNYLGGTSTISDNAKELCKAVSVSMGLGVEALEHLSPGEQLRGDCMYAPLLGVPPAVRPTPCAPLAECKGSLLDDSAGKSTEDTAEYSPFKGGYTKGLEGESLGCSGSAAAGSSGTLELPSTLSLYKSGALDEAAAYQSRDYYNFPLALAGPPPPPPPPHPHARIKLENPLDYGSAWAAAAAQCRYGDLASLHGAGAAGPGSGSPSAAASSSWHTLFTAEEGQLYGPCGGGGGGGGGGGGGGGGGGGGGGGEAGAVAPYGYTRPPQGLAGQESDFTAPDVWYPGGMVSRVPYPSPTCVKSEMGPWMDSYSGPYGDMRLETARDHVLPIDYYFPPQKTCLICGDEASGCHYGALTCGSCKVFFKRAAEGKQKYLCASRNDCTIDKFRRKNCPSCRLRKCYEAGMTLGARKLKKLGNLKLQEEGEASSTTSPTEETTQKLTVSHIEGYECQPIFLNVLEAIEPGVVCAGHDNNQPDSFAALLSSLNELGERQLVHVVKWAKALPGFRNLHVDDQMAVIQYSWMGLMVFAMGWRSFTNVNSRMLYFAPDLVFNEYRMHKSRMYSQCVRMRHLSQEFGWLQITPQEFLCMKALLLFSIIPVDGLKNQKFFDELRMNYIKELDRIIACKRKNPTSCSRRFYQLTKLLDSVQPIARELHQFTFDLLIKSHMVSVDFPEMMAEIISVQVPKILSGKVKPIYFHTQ
Nucleoli Translocation, AR (gene 367), sequence (P10275 whole entry, looked up, the tested form may be a part): as the sequence (P10275 whole entry, looked up) above

CC[C@H](C)[C@H]1O[C@]2(C=C[C@@H]1C)C[C@@H]1C[C@@H](C/C=C(\C)[C@@H](O[C@H]3C[C@H](OC)[C@@H](O[C@H]4C[C@H](OC)[C@@H](NC)[C@H](C)O4)[C@H](C)O3)[C@@H](C)/C=C/C=C3\CO[C@@H]4[C@H](O)C(C)=C[C@@H](C(=O)O1)[C@]34O)O2
inactive: [7]
active: [1] 26 µM | [2] 97.8 µM | [3] 86.9 µM | [4] 4.95 nM and 26.8 nM | [5] 4.94 nM and 26.8 nM | [6] 50 µM | [8] 50 µM | [9] 7.43 nM and 28.2 nM | [10] 38.2 µM and 1.5 µM | [11] 26.1 nM and 2.28 µM | [12] 26.6 nM and 37.8 nM | [13] 48.5 nM and 2.98 µM | [14] 22.5 nM and 1.91 µM | [15] 23.7 nM and 1.5 µM | [16] 615 nM and 8.88 µM

CSC1=N[C@@](C)(c2ccccc2)C(=O)N1Nc1ccccc1
inactive: [3] | [4] | [5] | [6] | [7] | [9] | [10] | [11] | [14] | [15] | [16]
active: [2] 41 µM | [4] 5800 nM | [5] 5760 nM | [10] 32 µM | [12] 20 µM and 24.4 µM | [13] 37.7 µM and 26.1 µM | [15] 30.8 µM

CCc1cccc(CC)c1N(COC)C(=O)CCl
active: [17] 20.1 µM | [19] 12.8 µM | [2] 13.8 µM
inactive: [18] | [20] | [3] | [6] | [7]

CNC(=O)ON=C(SC)C(=O)N(C)C
inactive: [17] | [18] | [19] | [4] | [5] | [6] | [7] | [8] | [9] | [10] | [11] | [12] | [13] | [14] | [15] | [16]

Nc1c(Cl)cc([N+](=O)[O-])cc1Cl
inactive: [18] | [19] | [20] | [4] | [5] | [6] | [7] | [8] | [9] | [10] | [14]
active: [17] 41.7 µM | [11] 30.2 µM | [12] 20 µM | [13] 26.9 µM | [15] 37 µM | [16] 20 µM

CC(C)N(C(=O)SCC(Cl)=C(Cl)Cl)C(C)C
active: [4] 8.85 µM and 5.81 µM | [5] 8.79 µM and 5.81 µM | [11] 11.9 µM | [12] 20 µM and 15 µM | [13] 20 µM and 7.81 µM | [14] 5790 nM | [15] 10.2 µM and 9.26 µM | [16] 11.5 µM and 5.51 µM
inactive: [2] | [3] | [6] | [7] | [9] | [10] | [11] | [14]

CCCSP(=O)(OCC)SCCC
active: [2] 38.1 µM
inactive: [17] | [18] | [19] | [20] | [3] | [6] | [7] | [8]

CCC(=O)Nc1ccc(Cl)c(Cl)c1
inactive: [19] | [20] | [3] | [6] | [7]
active: [17] 14.3 µM | [2] 27.3 µM

O=[N+]([O-])c1cc(C(F)(F)F)c(Cl)c([N+](=O)[O-])c1Nc1ncc(C(F)(F)F)cc1Cl
inactive: [2] | [3] | [7] | [8] | [13]
active: [1] 19.4 µM | [4] 351 nM | [5] 350 nM | [6] 21.5 µM | [9] 322 nM | [10] 1.59 µM | [11] 1.14 µM | [12] 0.678 µM | [14] 321 nM | [15] 0.465 µM | [16] 0.481 µM

CCC(CC)Nc1c([N+](=O)[O-])cc(C)c(C)c1[N+](=O)[O-]
inactive: [3] | [6] | [7]
active: [2] 29.8 µM

CCCOCC(=Nc1ccc(Cl)cc1C(F)(F)F)n1ccnc1
active: [1] 16.2 µM | [2] 15.4 µM | [3] 18.2 µM | [4] 568 nM | [5] 571 nM | [9] 686 nM | [10] 6.29 µM | [12] 2.71 µM | [14] 943 nM | [15] 4.42 µM
inactive: [6] | [7] | [8] | [11] | [13] | [16]

C[N+]1(C)CCCCC1
inactive: [17] | [18] | [19] | [20] | [4] | [5] | [6] | [7] | [8] | [9] | [10] | [11] | [12] | [13] | [14] | [15] | [16]

CC1(C(=O)Nc2ccc(O)c(Cl)c2Cl)CCCCC1
active: [2] 31.4 µM
inactive: [3] | [6] | [7]

O=c1ccc(=O)[nH][nH]1
inactive: [17] | [18] | [20] | [6] | [7] | [8]
